# Wnt act = Wnt/beta-catenin pathway activation; actives 1.2% (n = 300,000); AID 743398; activation, % at 9.35 µM; Wnt/beta-catenin reporter cell assay, activator, plate reader; in the data active = activation above about 30%, passing the limit was not always enough; inconclusive = no clear call, values can overlap the other calls;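 note: 0% = neutral control wells and 100% = positive control wells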
# MITF act = MITF TRPM1 promoter activation in melanoma cells; SK-MEL-5 TRPM1-promoter luciferase, 24 h; % of positive control, neutral wells = 0; activation, % at 12.5 µM; actives 0.75% (n = 300,000); AID 588334;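 active = mean activation of at least 80% with every replicate also reaching 80%; inconclusive = mean reaches 80% but some replicate falls short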;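 note: 0% = neutral control wells and 100% = parthenolide positive control wells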
# AHR activator = activates the human aryl hydrocarbon receptor; actives 2.5% (n = 320,000); P35869; AHR-responsive luciferase reporter cells, luminescence; activation, % at 5 µM; in the data active = activation above about 47%;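 note: 0% = vehicle wells and 100% = reference agonist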
# Target sequence (P35869 whole entry, looked up): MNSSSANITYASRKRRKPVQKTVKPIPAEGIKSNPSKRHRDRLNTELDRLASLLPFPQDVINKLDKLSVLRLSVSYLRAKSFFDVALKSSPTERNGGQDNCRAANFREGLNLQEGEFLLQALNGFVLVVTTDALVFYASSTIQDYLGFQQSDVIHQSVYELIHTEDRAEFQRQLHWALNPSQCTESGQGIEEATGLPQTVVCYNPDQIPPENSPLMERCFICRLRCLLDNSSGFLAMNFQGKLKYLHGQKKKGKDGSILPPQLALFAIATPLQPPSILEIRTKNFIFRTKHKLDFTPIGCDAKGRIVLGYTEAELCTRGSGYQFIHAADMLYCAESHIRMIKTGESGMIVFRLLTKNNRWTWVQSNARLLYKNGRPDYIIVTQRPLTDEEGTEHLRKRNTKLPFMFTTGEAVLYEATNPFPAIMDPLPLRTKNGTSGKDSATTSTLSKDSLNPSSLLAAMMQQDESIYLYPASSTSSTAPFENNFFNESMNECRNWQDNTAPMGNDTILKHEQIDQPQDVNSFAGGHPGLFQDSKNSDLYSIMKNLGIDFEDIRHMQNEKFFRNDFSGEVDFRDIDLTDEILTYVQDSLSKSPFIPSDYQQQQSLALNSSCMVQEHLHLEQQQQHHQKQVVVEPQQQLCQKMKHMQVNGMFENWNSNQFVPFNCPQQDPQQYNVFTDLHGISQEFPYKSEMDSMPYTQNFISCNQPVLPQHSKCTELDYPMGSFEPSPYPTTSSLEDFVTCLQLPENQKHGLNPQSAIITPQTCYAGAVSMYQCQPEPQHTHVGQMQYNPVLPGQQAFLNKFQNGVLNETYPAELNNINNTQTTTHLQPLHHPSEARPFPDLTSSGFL
# esBAF inh = SWI/SNF esBAF complex inhibition; mouse ES cells, Bmi1-luciferase knock-in reporter, 24 h; 100% = twice the neutral-well signal; AID 602393; actives 2% (n = 350,000); reporter increase, % at 12.5 µM; in the data active = activation above about 40%; inconclusive = no clear call, values can overlap the other calls;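 note: 0% = median of the plate's neutral control wells and 100% = double that signal; a rise in the Bmi1 reporter signal indicates esBAF inhibition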
# GAA850 FXN act = increases GAA850 frataxin promoter reporter activity | HEK293 lucGAA850 FXN promoter luciferase reporter, 24 h; percent of 10 µM SAHA response | activation, % at 6 µM | actives 0.56% (n = 360,000) | AID 540364;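 active = activation above the average of all compounds screened plus 3 SD, cutoff fixed separately per campaign, cut at about 7.5% in these data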;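 note: 0% = DMSO wells and 100% = 10 µM SAHA wells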
# * marks the source's active call; other numbers are inactive results; ? = inconclusive; / = not tested or not shown. Hits are enriched below; roughly 4.2% of the tested compounds scored in any of these assays.
SMILES,Wnt act,MITF act,AHR activator,esBAF inh,GAA850 FXN act
COc1ccc(-c2csc(C(C)(O)c3ccccc3)n2)cc1 (configuration not stated),1,/,/,60*,2
O=C(Nc1cccc(Cl)c1)N[C@@H]1CC[C@H](CCNC(=O)C2CCCCC2)O[C@@H]1CO,/,/,/,-3,/
CC(=O)N1CCN(c2ccc(NCc3ccc(F)cc3)cc2)CC1,-2,-4,2,7,0
C/C=C/c1cnc2c(c1)C(=O)N([C@@H](C)CO)C[C@H](C)[C@@H](CN(C)Cc1ccncc1)O2,/,/,/,-2,/
c1ccc(Nc2nc(NCC3CCCO3)c3ccccc3n2)cc1 (configuration not stated),0,-17,12,-32,-1
O=C(CSc1nnc(-c2ccco2)n1Cc1ccccc1)OC1CCCCC1,/,/,1,68*,1
O=C(Nc1ccc2c(c1)OCO2)C1CCCN(S(=O)(=O)c2cccs2)C1 (configuration not stated),/,-16,66*,3,1
Cc1c(C(=O)Oc2cccc3ccccc23)cnn1-c1ccccc1,/,34,6,45*,-3
C/C(=N\NC(=O)c1ccccn1)C12CC3CC(CC(C3)C1)C2,2,52,5,49*,3
CN(C)c1ccc(CNc2nc3ccccc3n2C)cc1,3,/,/,48*,2
O=C(Nc1ccc(Cl)c(Cl)c1)Nc1ccccn1,37*,73,23,67*,5
COc1cccc(S(=O)(=O)N(C)C[C@H]2Oc3ncc(C#CCN(C)C)cc3C(=O)N([C@H](C)CO)C[C@H]2C)c1,/,/,/,-3,/
Cc1noc(C)c1NC(=O)N[C@@H]1CC[C@H](CC(=O)NCCCN(C)C)O[C@H]1CO,/,/,/,-3,/
O=C(NC(=S)Nc1ccc(CN2CCOCC2)cc1)c1cc2ccccc2o1,13,30,-1,/,2
O=C(CSc1nc2ccccc2c(=O)n1NC(=O)c1ccccc1)c1ccccc1,/,60,1,-11,5
O=C(Nc1ccccc1)c1cnc2n(c1=O)CCS2,12,26,54*,39,3
O=C(CSc1nc(N2CCCCC2)nc(N2CCCCC2)n1)c1ccccc1,0,/,4,-5,2
O=C(Cc1ccccc1[N+](=O)[O-])NCc1ccc(Cl)cc1Cl,17,94*,7,/,4
C[C@H]1CN([C@@H](C)CO)C(=O)Cc2cc(NC(=O)NC3CCCCC3)ccc2O[C@@H]1CN(C)C(=O)Nc1ccc(F)cc1,/,/,/,2,/
C[C@@H]1CN([C@H](C)CO)C(=O)c2cc(C#CC3CC3)cnc2O[C@H]1CN(C)S(=O)(=O)c1cccc(F)c1,/,/,/,0,/
Cc1ccc(C(=O)O/N=C(\N)c2ccc(Br)cc2)cc1C,/,55,33,53*,1
COc1ccccc1-c1nc(-c2cccc(C)c2)no1,0,-1,10,-15,1
CO[C@H]1CN(C)C(=O)c2cc(NC(C)=O)ccc2OC[C@H](C)N(C(=O)C2CC2)C[C@@H]1C,/,/,/,6,/
O=C(Nc1ccccn1)c1cc2ccccc2cc1O,/,51,68*,5,3
Cc1nc2ccccc2c2nc3ccccc3n12,/,18,36,34,3
SMILES,Wnt act,MITF act,AHR activator,esBAF inh,GAA850 FXN act
C[C@@H]1CN([C@H](C)CO)C(=O)Cc2cc(NC(=O)c3ccncc3)ccc2O[C@H]1CN(C)C,/,/,/,-3,/
COc1ccc(/C=C/c2ccc3cccc(O)c3n2)c(OC)c1OC,57*,17,-1,84*,8.9*
COc1cc(/C=N/N2CCOCC2)ccc1OCc1ccccc1,13,53,-3,61*,2
c1ccc(CCNc2nc3ccccc3n3nnnc23)cc1,/,15,2,18,1
Cn1nccc1-c1ccc(C(=O)Nc2cccc(NS(C)(=O)=O)c2)c2occc12,4,/,/,46*,2
N#Cc1nc(COc2cccc(Cl)c2)oc1NCc1ccco1,12,47,63*,51*,4
C/C(=C\C(=S)Nc1ccccc1)Nc1ccc2ccccc2c1,52*,14,39,/,1
Cc1ccccc1-c1noc(-c2cccs2)n1,18,/,19,54*,1
CC(C)n1nnnc1SCC(=O)Nc1ccc2c(c1)OCO2,9,23,56*,22,-1
O=c1cnn(-c2ccc(Cl)cc2Cl)c(-c2ccccc2)c1,/,-2,14,49*,1
Cc1ccc2[nH]c(=O)c(-c3nc4ccccn4c3NCc3ccco3)cc2c1,55*,14,48*,29,4
O=C(C[C@H]1C[C@@H]2c3cc(NC(=O)CC4CC4)ccc3O[C@@H]2[C@@H](CO)O1)NCc1ccc2c(c1)OCO2,/,/,/,-3,/
CCn1cc(Br)c(C(=O)Nc2ccc(OC)cc2)n1,/,41,24,34,1
CCN1C(=O)/C(=C/c2ccc(N3CCCC3)cc2)NC1=S,16,49,19,49*,3
COc1ccc(CN(C)C[C@@H]2Oc3ccc(NC(=O)C4CC4)cc3CC(=O)N([C@H](C)CO)C[C@@H]2C)cc1,/,/,/,0,/
CO[C@@H]1CN(C)C(=O)c2cc(NC(=O)NC3CCCCC3)ccc2OC[C@@H](C)N(C(C)=O)C[C@@H]1C,/,/,/,-2,/
FC(F)(F)c1cccc(NC(=S)Nc2cccc(NC(=S)Nc3cccc(C(F)(F)F)c3)n2)c1,-1,19,66*,5,7
COc1ccc(-c2ccc3n(c2=O)C[C@@H]2[C@@H](CO)[C@H](C(=O)N(C)C)[C@H]3N2Cc2cncnc2)cc1,/,/,/,-1,/
Cc1nc2c(c(C)c1C#N)C(=O)c1ccccc1-2,-2,-27,72*,/,0
O=C(Cn1nnc(-c2cccs2)n1)NCc1cccs1,-1,10,-1,/,1
Nc1ccccc1-c1nc2ccccc2s1,46*,42,57*,?,7
CCOC(=O)c1nn(-c2ccc([N+](=O)[O-])cc2)cc1O,17,42,2,27,4
CCC(C)N1C(=O)S/C(=C/c2ccc(N3CCOCC3)cc2C)C1=O (configuration not stated),1,91*,-4,/,0
Cc1noc(C)c1S(=O)(=O)Nc1ccc2c(c1)CC(=O)N([C@H](C)CO)C[C@@H](C)[C@H](CN(C)Cc1ccc(C(=O)O)cc1)O2,/,/,/,-2,/
NC(=O)c1c(NC(=O)c2cnccn2)sc2c1CCCC2,11,63,21,/,4
SMILES,Wnt act,MITF act,AHR activator,esBAF inh,GAA850 FXN act
CCn1nc(NC(=O)c2cccs2)c2cc3ccccc3nc21,2,9,48*,/,1
Cc1ccc(S(=O)(=O)Nc2ccc3c(c2)CC(=O)N([C@@H](C)CO)C[C@H](C)[C@H](CN(C)C(=O)Nc2c(C)noc2C)O3)cc1,/,/,/,-6,/
COc1ccc(NC(=O)c2ccc(C(=O)Nc3ccc(OC)cc3OC)cc2)c(OC)c1,0,3,0,/,2
COc1ccc(/C=N/NC(=O)c2ccc(COc3ccccc3Cl)o2)cc1,/,-3,62*,/,2
O=C(Nc1ccc(C(F)(F)F)cc1)c1cccnc1N1CCOCC1,/,-11,61*,-6,1
C[C@H](CO)N1C[C@H](C)[C@H](CN(C)Cc2ccncc2)Oc2c(NC(=O)C3CCOCC3)cccc2C1=O,/,/,/,-8,/

# Screens (PubChem BioAssay)
